# Measured values as given in PubChem BioAssay (NCATS).
# “And” between values parts separate entries of the source, which are not always exact repeats. Equal values may be shown once. Inconclusive results are not listed. A call without a number means that no potency is given here. Where a structure was tested more than once in an assay, its records may differ in their call. The source made the active and inactive calls. Unless noted, calls come from the whole dose curve; as a rule, active = well fitted curve in the direction sought with a large enough effect; inconclusive = small, poorly fitted or top-dose-only effect, or another doubt; inactive = no such curve, though single readings can be large; an effect the other way counts as inactive or inconclusive.
# Columns and labels:
# [1] = target: Cytochrome P450 2D6 (Homo sapiens) (UniProt P10635); assay: Cytochrome P450 family 2 subfamily D member 6 (CYP2D6) small molecule antagonists: luciferase biochemical (cell-free) qHTS assay (AID 1645840; active = well fitted curve in the direction sought with a large enough effect in the repeat runs; an effect the other way counts as inactive or inconclusive; note: nearly all actives have a fitted effect of over 55% in size; note: potency is the fitted concentration of half-maximal effect); settings: P450-Glo CYP2D6 enzyme, luciferin luminescence, 1 h; series mostly up to 57.4 µM
# Cytochrome P450 2D6 (Homo sapiens), sequence (P10635 whole entry, looked up): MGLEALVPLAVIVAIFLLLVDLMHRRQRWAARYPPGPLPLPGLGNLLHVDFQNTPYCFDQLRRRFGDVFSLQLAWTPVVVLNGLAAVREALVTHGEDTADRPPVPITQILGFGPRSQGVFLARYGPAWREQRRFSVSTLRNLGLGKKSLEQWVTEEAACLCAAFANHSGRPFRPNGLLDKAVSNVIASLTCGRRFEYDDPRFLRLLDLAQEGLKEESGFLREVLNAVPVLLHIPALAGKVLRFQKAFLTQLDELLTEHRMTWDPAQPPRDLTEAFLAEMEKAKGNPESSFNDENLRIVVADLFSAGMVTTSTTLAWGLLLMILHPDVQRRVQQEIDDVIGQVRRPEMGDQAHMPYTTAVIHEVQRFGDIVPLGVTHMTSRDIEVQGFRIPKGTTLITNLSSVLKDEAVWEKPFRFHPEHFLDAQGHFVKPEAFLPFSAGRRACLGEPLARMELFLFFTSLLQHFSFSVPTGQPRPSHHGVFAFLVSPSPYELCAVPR
# In short: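 P450-Glo CYP2D6 system: proluciferin substrate converted by enzyme to luciferin, read by luminescence proportional to activity. Enzyme-substrate mix with compound 10 min at room temperature, then NADPH regeneration 1 h before detection reagent.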
# [2] = target: Cytochrome P450 2C9 (Homo sapiens) (UniProt P11712); assay: Cytochrome P450 family 2 subfamily C member 9 (CYP2C9) small molecule antagonists: luciferase biochemical (cell-free) qHTS assay (AID 1645842; active = well fitted curve in the direction sought with a large enough effect in the repeat runs; an effect the other way counts as inactive or inconclusive; note: nearly all actives have a fitted effect of over 55% in size; note: potency is the fitted concentration of half-maximal effect); settings: P450-Glo CYP2C9 enzyme assay, luciferin luminescence; series mostly up to 57.4 µM
# Cytochrome P450 2C9 (Homo sapiens), sequence (P11712 whole entry, looked up): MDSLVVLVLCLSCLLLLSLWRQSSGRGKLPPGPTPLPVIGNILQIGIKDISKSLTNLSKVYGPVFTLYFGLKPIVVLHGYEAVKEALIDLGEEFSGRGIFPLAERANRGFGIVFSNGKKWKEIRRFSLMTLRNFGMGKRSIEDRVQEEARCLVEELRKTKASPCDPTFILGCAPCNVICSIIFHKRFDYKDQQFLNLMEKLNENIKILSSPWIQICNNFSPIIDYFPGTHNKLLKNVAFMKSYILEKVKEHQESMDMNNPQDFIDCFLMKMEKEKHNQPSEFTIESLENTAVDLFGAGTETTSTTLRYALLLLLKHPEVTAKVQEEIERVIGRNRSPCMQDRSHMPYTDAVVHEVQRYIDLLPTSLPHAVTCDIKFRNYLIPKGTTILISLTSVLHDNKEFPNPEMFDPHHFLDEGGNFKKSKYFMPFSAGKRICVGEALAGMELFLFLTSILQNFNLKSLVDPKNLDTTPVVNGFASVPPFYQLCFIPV
# In short: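 P450-Glo CYP2C9 system: proluciferin substrate with enzyme in mix containing 0.4% BSA, 10 min at room temperature, then NADPH regeneration solution added and incubated 1 h at 37C. Detection reagent stopped reaction; luminescence read after 20 min as RLU.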
# [3] = Primary qHTS for inhibitors of nuclear receptor binding SET domain protein 2 (NSD2) in an isogenic RCH-ACV NSD2 p.E1099K mutant (9B) (AID 1645876); settings: RCH-ACV NSD2 E1099K (9B) viability, CellTiter-Glo, 72 h; series mostly up to 44.9 µM; note: nearly all actives have a fitted effect of over 70% in size; note: potency is the fitted concentration of half-maximal effect
# Papain (Carica papaya) = Papain (Carica papaya) (UniProt P00784); assay: Primary qHTS assay for inhibitors of the protease papain (AID 1645873); settings: papain Z-FR-AMC cleavage, AMC fluorescence; series mostly up to 49.8 µM;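 note: papain turnover of Z-FR-AMC read as the AMC fluorescence gain over 10 min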; note: potency is the fitted concentration of half-maximal effect
# Papain (Carica papaya), sequence (P00784 whole entry, looked up, the tested form may be a part): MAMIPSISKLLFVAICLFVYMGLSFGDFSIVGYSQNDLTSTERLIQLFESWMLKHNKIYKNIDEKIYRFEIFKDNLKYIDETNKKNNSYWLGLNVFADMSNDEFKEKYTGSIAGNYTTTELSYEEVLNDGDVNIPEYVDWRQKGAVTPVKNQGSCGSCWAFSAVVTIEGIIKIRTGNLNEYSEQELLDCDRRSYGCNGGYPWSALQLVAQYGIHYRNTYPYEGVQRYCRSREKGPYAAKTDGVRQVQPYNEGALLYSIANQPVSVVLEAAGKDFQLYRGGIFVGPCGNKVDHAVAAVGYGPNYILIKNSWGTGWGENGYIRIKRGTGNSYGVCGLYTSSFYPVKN
# [4] = Primary qHTS for inhibitors of nuclear receptor binding SET domain protein 2 (NSD2) in an RCH-ACV wild type WT cells (2C) (AID 1645877); settings: RCH-ACV (leukaemia line) NSD2 WT (2C) viability, CellTiter-Glo, 72 h; series mostly up to 44.9 µM; note: nearly all actives have a fitted effect of over 70% in size; note: potency is the fitted concentration of half-maximal effect
# [5] = target: Rap guanine nucleotide exchange factor 3 (Homo sapiens) (UniProt O95398); assay: Confirmatory qHTS for agonist of cAMP-regulated guanine nucleotide exchange factor 3 (EPAC1) (AID 1645881); settings: EPAC1 Rap1B BODIPY-GDP exchange fluorescence; series mostly up to 154 µM;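 note: EPAC1 catalysed release of BODIPY-GDP from Rap1B seen as fluorescence loss; nearly all actives have a fitted effect of over 75% in size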
# Rap guanine nucleotide exchange factor 3 (Homo sapiens), sequence (O95398 whole entry, looked up): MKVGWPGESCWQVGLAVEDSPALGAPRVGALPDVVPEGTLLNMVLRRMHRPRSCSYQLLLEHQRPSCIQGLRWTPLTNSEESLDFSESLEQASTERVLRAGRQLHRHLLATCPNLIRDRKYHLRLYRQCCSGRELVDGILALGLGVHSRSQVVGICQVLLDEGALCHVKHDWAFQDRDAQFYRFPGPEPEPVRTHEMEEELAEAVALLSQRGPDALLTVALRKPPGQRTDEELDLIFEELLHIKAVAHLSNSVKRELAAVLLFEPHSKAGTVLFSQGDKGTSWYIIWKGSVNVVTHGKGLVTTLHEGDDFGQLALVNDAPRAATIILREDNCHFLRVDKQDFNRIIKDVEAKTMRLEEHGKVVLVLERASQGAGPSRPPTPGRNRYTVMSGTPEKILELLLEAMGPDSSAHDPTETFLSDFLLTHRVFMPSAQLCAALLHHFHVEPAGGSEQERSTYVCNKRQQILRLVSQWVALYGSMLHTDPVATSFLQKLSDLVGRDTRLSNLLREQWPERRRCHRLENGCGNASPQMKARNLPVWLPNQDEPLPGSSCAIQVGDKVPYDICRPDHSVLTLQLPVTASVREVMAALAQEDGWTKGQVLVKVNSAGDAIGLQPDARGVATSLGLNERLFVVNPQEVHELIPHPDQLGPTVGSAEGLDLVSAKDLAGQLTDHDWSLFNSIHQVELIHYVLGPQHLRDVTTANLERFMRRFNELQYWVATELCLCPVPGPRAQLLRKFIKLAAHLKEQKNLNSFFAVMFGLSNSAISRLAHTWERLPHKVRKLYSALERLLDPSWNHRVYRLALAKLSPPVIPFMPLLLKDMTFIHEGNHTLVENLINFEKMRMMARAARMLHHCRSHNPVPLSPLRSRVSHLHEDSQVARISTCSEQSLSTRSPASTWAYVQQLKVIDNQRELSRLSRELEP
# [6] = target: Rap guanine nucleotide exchange factor 4 (Homo sapiens) (UniProt Q8WZA2); assay: Confirmatory qHTS for agonist of cAMP-regulated guanine nucleotide exchange factor 4 (EPAC2) (AID 1645884); settings: EPAC2 GEF activity, Rap1B-BODIPY-GDP fluorescence; series mostly up to 154 µM;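 note: nucleotide exchange releases bodipy-GDP from Rap1 and this lowers its fluorescence; nearly all actives have a fitted effect of over 65% in size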
# Rap guanine nucleotide exchange factor 4 (Homo sapiens), sequence (Q8WZA2 whole entry, looked up): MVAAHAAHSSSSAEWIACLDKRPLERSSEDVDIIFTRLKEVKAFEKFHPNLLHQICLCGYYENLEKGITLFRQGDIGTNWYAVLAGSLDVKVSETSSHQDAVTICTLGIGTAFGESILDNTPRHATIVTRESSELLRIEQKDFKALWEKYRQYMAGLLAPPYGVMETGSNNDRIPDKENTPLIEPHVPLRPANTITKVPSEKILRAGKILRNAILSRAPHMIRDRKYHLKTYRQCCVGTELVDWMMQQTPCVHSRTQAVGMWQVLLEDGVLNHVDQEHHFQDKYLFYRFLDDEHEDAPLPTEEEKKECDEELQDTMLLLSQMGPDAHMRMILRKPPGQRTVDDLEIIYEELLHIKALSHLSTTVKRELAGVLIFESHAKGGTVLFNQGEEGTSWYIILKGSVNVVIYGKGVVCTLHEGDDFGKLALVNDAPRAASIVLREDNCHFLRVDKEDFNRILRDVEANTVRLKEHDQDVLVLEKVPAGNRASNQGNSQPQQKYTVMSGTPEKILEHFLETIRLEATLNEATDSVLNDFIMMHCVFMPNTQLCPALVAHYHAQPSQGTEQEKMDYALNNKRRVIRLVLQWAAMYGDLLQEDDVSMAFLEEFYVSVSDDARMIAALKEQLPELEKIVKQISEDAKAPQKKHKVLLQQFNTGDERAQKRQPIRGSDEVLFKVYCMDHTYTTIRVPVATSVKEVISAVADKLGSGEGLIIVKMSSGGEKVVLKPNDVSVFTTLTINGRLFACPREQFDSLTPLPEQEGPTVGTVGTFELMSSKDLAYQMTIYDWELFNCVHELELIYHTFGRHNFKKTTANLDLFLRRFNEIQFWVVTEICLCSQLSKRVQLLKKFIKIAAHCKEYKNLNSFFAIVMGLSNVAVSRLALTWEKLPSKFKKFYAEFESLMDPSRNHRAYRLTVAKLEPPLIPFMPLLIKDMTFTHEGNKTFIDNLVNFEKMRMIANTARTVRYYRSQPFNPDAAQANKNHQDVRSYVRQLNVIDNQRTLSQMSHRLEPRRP
# [7] = target: Rap guanine nucleotide exchange factor 3 (Homo sapiens) (UniProt O95398); assay: Confirmatory qHTS for antagonist of cAMP-regulated guanine nucleotide exchange factor 3 (EPAC1) (AID 1645880); settings: EPAC1 Rap1B-BODIPY-GDP exchange, fluorescence; series mostly up to 115 µM; note: nearly all actives have a fitted effect of over 55% in size
# In short: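 Released BODIPY-GDP fluoresces less than Rap1-bound BODIPY-GDP; the signal is followed at 480/540 nm at 5-min intervals over 30 min, after 5 min at room temperature. Reactions contain 100 nM EPAC1, 250 nM RAP1B-BODIPY-GDP and 50 uM GDP; results are normalized to ATA and DMSO.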
smiles,measurement,setting,value
Cc1cn([C@H]2C[C@H](N=[N+]=[N-])[C@@H](CO)O2)c(=O)[nH]c1=O,Potency,[1],inactive
same,Potency,[2],inactive
same,Potency,[3],inactive
CC(C)(Oc1ccc(C2CC2(Cl)Cl)cc1)C(=O)O (configuration not stated),Potency,[1],inactive
same,Potency,Papain (Carica papaya),inactive
same,Potency,[3],inactive
same,Potency,[4],inactive
COc1ccccc1OCCNCC(O)COc1cccc2[nH]c3ccccc3c12 (configuration not stated),Potency,[1],1.95 µM (active)
same,Potency,Papain (Carica papaya),inactive
C[C@@H]1CC(=O)NN=C1c1ccc(NN=C(C#N)C#N)cc1,Potency,[1],inactive
same,Potency,[2],977 nM (active) and 692 nM (active)
same,Potency,[3],9.44 µM (active) and 18.6 µM (active)
same,Potency,[4],11.9 µM (active) and 23.7 µM (active)
CN1C(C(=O)Nc2ccccn2)=C(O)c2ccccc2S1(=O)=O,Potency,[1],inactive
same,Potency,[2],15.5 µM (active) and 10.7 µM (active)
same,Potency,Papain (Carica papaya),inactive
same,Potency,[3],inactive
same,Potency,[4],inactive
COc1ccc2c(c1)c(CC(=O)O)c(C)n2C(=O)c1ccc(Cl)cc1,Potency,[1],inactive
same,Potency,[2],11 µM (active)
same,Potency,Papain (Carica papaya),inactive
same,Potency,[3],inactive
same,Potency,[4],inactive
NC(CO)C(=O)NNCc1ccc(O)c(O)c1O (configuration not stated),Potency,Papain (Carica papaya),inactive
same,Potency,[3],26.3 µM (active)
O=C(C1CCCCC1)N1CC(=O)N2CCc3ccccc3C2C1 (configuration not stated),Potency,[2],inactive
same,Potency,Papain (Carica papaya),inactive
same,Potency,[3],inactive
same,Potency,[4],inactive
Cn1cnc2c1c(=O)[nH]c(=O)n2C,Potency,Papain (Carica papaya),inactive
same,Potency,[3],inactive
same,Potency,[4],inactive
COc1ccccc1OCC(O)CN1CCN(CC(=O)Nc2c(C)cccc2C)CC1 (configuration not stated),Potency,Papain (Carica papaya),inactive
same,Potency,[3],inactive
same,Potency,[4],inactive
CCc1cccc2c3c([nH]c12)C(CC)(CC(=O)O)OCC3 (configuration not stated),Potency,[2],18.2 µM (active)
same,Potency,Papain (Carica papaya),inactive
same,Potency,[3],inactive
same,Potency,[4],inactive
CCOC(=O)C(C)(C)Oc1ccc(Cl)cc1,Potency,Papain (Carica papaya),inactive
same,Potency,[3],inactive
same,Potency,[4],inactive
NC12CC3CC(CC(C3)C1)C2,Potency,Papain (Carica papaya),inactive
same,Potency,[3],inactive
same,Potency,[4],inactive
CC(C)C(=O)Nc1ccc([N+](=O)[O-])c(C(F)(F)F)c1,Potency,Papain (Carica papaya),inactive
CC(CCc1ccc(O)cc1)NCCc1ccc(O)c(O)c1 (configuration not stated),Potency,[2],inactive
same,Potency,Papain (Carica papaya),inactive
CCCNCC(O)COc1ccccc1C(=O)CCc1ccccc1 (configuration not stated),Potency,Papain (Carica papaya),inactive
same,Potency,[3],18.6 µM (active)
same,Potency,[4],15 µM (active) and 16.6 µM (active)
O=C(c1ccc(OCCN2CCCCC2)cc1)c1c(-c2ccc(O)cc2)sc2cc(O)ccc12,Potency,Papain (Carica papaya),inactive
same,Potency,[3],21.1 µM (active) and 23.5 µM (active) and 20.6 µM (active)
same,Potency,[4],13.3 µM (active) and 18.6 µM (active) and 18.4 µM (active)
CCCCc1oc2ccccc2c1C(=O)c1cc(I)c(OCCN(CC)CC)c(I)c1,Potency,Papain (Carica papaya),inactive
C[C@](N)(Cc1ccc(O)c(O)c1)C(=O)O,Potency,[2],inactive
same,Potency,Papain (Carica papaya),inactive
same,Potency,[3],inactive
same,Potency,[4],inactive
Nc1nnc(-c2cccc(Cl)c2Cl)c(N)n1,Potency,[2],inactive
same,Potency,Papain (Carica papaya),inactive
same,Potency,[3],inactive
same,Potency,[4],inactive
CS(=O)(=O)CCNCc1ccc(-c2ccc3ncnc(Nc4ccc(OCc5cccc(F)c5)c(Cl)c4)c3c2)o1,Potency,[3],18.8 µM (active) and 9.16 µM (active) and 16.6 µM (active)
same,Potency,[4],11.9 µM (active) and 7.28 µM (active) and 16.6 µM (active)
O=c1c(-c2ccc(O)cc2)coc2cc(O)cc(O)c12,Potency,[2],inactive
same,Potency,Papain (Carica papaya),inactive
same,Potency,[3],11.9 µM (active) and 13.5 µM (active)
same,Potency,[4],11.9 µM (active) and 10.8 µM (active)
CN1CCN(C2=Nc3cc(Cl)ccc3Nc3ccccc32)CC1,Potency,Papain (Carica papaya),inactive
COc1cc2nc(N(C)CCCNC(=O)C3CCCO3)nc(N)c2cc1OC (configuration not stated),Potency,[2],inactive
same,Potency,Papain (Carica papaya),22.4 µM (active)
same,Potency,[3],inactive
same,Potency,[4],inactive
CC(C)NCC(O)c1ccc(O)c(O)c1 (configuration not stated),Potency,[2],inactive
same,Potency,Papain (Carica papaya),inactive
same,Potency,[3],inactive
CN(C)CCOC(c1ccccc1)c1ccccc1,Potency,Papain (Carica papaya),inactive
same,Potency,[3],inactive
same,Potency,[4],inactive
O=C1c2c(O)ccc(O)c2C(=O)c2c(NCCNCCO)ccc(NCCNCCO)c21,Potency,Papain (Carica papaya),inactive
same,Potency,[3],0.186 µM (active)
same,Potency,[4],132 nM (active)
O=c1c(O)c(-c2ccc(O)c(O)c2)oc2cc(O)cc(O)c12,Potency,Papain (Carica papaya),inactive
same,Potency,[3],11.9 µM (active) and inactive and 9.2 µM (active)
same,Potency,[4],inactive and 14.6 µM (active)
same,Potency,[5],inactive
same,Potency,[6],inactive
NCCS(=O)(=O)O,Potency,Papain (Carica papaya),inactive
same,Potency,[3],inactive
same,Potency,[4],inactive
same,outcome,[7],inactive
same,Potency,[5],inactive
same,Potency,[6],inactive
CC#C[C@]1(O)CC[C@H]2[C@@H]3CCC4=CC(=O)CCC4=C3[C@@H](c3ccc(N(C)C)cc3)C[C@@]21C,Potency,[2],1.74 µM (active)
same,Potency,Papain (Carica papaya),inactive
same,Potency,[3],23.5 µM (active)
